The source made the active and inactive calls. The calls were made as follows: active = hit-call score of the fitted dose curve at least 0.9, where 1 is the maximum; inactive = score below 0.9.

Experiment [1] is described as follows: ATG_CRE_CIS: Attagene CIS-FACTORIAL HepG2 Assay for human cAMP Responsive Element (CRE) binding protein 3 (AID 2282926). The settings on record: HepG2 CRE cis-reporter, Attagene multiplexed mRNA; actives raise or lower the signal. The method in brief: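 Transfected HepG2 were treated for 24 hours, then RNA was extracted and reporter cDNA amplified with sequence-specific primers. Labelled fragments were separated by capillary electrophoresis, and the CRE signal was fitted bidirectionally with DMSO as baseline.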

The target of experiment [2] is CCAAT/enhancer-binding protein beta (Homo sapiens) (UniProt P17676). Nature of the experiment: ATG_C_EBP_CIS: Attagene CIS-FACTORIAL HepG2 Assay for human CCAAT/Enhancer Binding Protein (C/EBP) beta (AID 2282927). The settings on record: HepG2 Attagene cis-factorial transcription factor reporter; actives raise or lower the signal. The method in brief:
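Transiently transfected HepG2 (MRTU library, endogenous TF-driven promoters); 24 h dosing; total RNA → oligo(dT) RT → PCR → 6-FAM primer extension → HpaI digest → CE; fit bidirectionally vs DMSO.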

Experiment [3] can be described thus: ATG_CMV_CIS: Attagene CIS-FACTORIAL HepG2 Assay for human CMV (Internal Marker) (AID 2282928).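 Also: endpoint acts as a background internal control marker rather than a target.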 The note with it: HepG2 CMV promoter reporter, transcription factor profiling; actives raise or lower the signal. The method in brief: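 Cell system: HepG2, transiently transfected multiple reporter units under cis promoters. Exposure: 24 h. Detection: RT-PCR, FAM labeling, HpaI digestion, capillary electrophoresis. Analysis: bidirectional, DMSO baseline.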

Experiment [4] is described as follows: ATG_DR4_LXR_CIS: Attagene CIS-FACTORIAL HepG2 Assay for human Liver X Receptor (LXR), DR4 submotif (AID 2282929). The settings on record: HepG2 Attagene DR4 cis-reporter, mRNA transcription; actives raise or lower the signal. In outline: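 HepG2 cells were transiently transfected with multiple cis-regulated reporter units and dosed for 24 hours. The DR4 reporter mRNA was quantified by RT-PCR, 6-FAM labelling and capillary electrophoresis. Bidirectional fits used DMSO as baseline.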

Experiment [5] deals with Aryl hydrocarbon receptor (Homo sapiens) (UniProt P35869). Nature of the experiment: ATG_Ahr_CIS: Attagene CIS-FACTORIAL HepG2 Assay for human Aryl Hydrocarbon Receptor (Ahr) (AID 2282930). The note with it: HepG2 AhR cis-factorial reporter transcription; actives raise or lower the signal. In outline: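 Read-out: reporter mRNA quantified by RT-PCR with fluorescent primer extension and capillary electrophoresis. Human HepG2 liver cells carried transfected cis-promoter reporter units and were exposed to chemical for 24 h; gain or loss fitted relative to DMSO.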

The nature of experiment [6]: ATG_AP_1_CIS: Attagene CIS-FACTORIAL HepG2 Assay for human Activator Protein 1 (AP-1) (AID 2282931). The settings on record: HepG2 Attagene cis-factorial AP-1 reporter mRNA; actives raise or lower the signal. The method in brief:
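HepG2 cells transiently transfected with cis-element-driven reporter transcription units, dosed for 24 hours. Reporter mRNA measured by RT-PCR, 6-FAM labelling, HpaI digestion and capillary electrophoresis. Bidirectional fitting against DMSO baseline.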

Experiment [7] can be described thus: ATG_AP_2_CIS: Attagene CIS-FACTORIAL HepG2 Assay for human Activator Protein 2 (AP-2) (AID 2282932). The settings on record: HepG2 AP-2 cis-reporter, Attagene transcription factor profiling; actives raise or lower the signal. In outline:
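Multiplexed mRNA reporter assay in HepG2: cis-regulated units report endogenous factor activity after 24 h treatment. Fluorescence from capillary electrophoresis of RT-PCR products gives the signal, with DMSO as baseline.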

Experiment [8] in a line: ATG_BRE_CIS: Attagene CIS-FACTORIAL HepG2 Assay for human Bone Morphogenetic Protein (BMP) Response Element (BRE) (AID 2282933). The settings on record: HepG2 BMP response element reporter, Attagene transcription factor profiling; actives raise or lower the signal. The method in brief:
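Transient MRTU transfection of human HepG2 liver cells; 24 h compound treatment; total RNA isolated, reverse-transcribed, PCR-amplified, 6-FAM labelled, HpaI-cut, capillary electrophoresis. DMSO = negative control/baseline, bidirectional fit.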

Experiment [9] has as its target Retinoic acid receptor alpha (Homo sapiens) (UniProt P10276). Nature of the experiment: ATG_DR5_RAR_CIS: Attagene CIS-FACTORIAL HepG2 Assay for human Retinoic Acid Receptor Alpha (RARE), DR5 submotif (AID 2282934).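 As to AC50: reporter responds to endogenous RAR alpha beta and gamma in HepG2 not RARA alone.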 The note with it: HepG2 Attagene cis-factorial RARE DR5 reporter, mRNA; actives raise or lower the signal. In outline: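 Read-out: DR5-driven reporter transcript measured by RT-PCR, 6-FAM primer extension, HpaI digest and capillary electrophoresis. Human HepG2 liver cells carry transiently transfected cis-element reporter constructs; dosing lasts 24 h. Gain or loss of signal fitted against DMSO baseline.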

Experiment [10] addresses Transcription factor E2F1 (Homo sapiens) (UniProt Q01094). Nature of the experiment: ATG_E2F_CIS: Attagene CIS-FACTORIAL HepG2 Assay for human E2F Transcription Factor 1 (AID 2282935). The note with it: HepG2 Attagene cis-reporter, E2F reporter RNA transcripts; actives raise or lower the signal. The method in brief: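 Measures reporter transcript levels via RT-PCR with capillary electrophoresis detection in HepG2 cells harboring cis-regulated reporter units; 24 h post-dose; bidirectional curve fitting with DMSO as baseline.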

Transcription factor E2F1 (Homo sapiens), sequence (Q01094 whole entry, looked up): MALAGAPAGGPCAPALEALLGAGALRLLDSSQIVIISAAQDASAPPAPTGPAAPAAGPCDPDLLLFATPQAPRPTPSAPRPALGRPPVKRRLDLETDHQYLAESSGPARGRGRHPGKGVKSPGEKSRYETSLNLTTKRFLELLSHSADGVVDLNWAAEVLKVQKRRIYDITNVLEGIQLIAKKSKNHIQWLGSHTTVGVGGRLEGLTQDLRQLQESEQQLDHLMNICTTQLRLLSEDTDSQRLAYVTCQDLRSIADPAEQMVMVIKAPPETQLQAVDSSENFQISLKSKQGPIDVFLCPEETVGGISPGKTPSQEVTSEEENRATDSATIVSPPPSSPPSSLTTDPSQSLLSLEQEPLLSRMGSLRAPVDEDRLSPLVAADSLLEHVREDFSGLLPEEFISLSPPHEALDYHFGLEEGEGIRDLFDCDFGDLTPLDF
Aryl hydrocarbon receptor (Homo sapiens), sequence (P35869 whole entry, looked up): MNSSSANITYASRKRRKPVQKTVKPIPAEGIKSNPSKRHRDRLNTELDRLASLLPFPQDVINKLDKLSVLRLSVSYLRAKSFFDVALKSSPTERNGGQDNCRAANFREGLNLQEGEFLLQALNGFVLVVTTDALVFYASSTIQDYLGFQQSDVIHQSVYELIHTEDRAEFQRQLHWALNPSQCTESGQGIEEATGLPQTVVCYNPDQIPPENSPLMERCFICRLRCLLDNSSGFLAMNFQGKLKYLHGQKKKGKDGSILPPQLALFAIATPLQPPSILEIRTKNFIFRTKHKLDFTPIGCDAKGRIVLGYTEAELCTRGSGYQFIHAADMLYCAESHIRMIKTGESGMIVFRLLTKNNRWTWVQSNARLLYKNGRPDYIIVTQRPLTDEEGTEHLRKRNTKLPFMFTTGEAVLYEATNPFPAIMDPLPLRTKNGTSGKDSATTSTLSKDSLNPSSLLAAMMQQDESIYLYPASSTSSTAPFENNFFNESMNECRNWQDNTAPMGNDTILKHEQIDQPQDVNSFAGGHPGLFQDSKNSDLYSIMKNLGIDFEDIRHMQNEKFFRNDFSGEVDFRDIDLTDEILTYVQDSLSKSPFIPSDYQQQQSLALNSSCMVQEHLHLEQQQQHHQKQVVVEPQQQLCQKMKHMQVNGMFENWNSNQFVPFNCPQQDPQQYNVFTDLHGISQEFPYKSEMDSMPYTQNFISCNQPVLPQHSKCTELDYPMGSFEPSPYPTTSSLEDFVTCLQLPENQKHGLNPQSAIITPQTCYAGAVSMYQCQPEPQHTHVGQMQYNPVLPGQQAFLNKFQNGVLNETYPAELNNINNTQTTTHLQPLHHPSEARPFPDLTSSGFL
Retinoic acid receptor alpha (Homo sapiens), sequence (P10276 whole entry, looked up): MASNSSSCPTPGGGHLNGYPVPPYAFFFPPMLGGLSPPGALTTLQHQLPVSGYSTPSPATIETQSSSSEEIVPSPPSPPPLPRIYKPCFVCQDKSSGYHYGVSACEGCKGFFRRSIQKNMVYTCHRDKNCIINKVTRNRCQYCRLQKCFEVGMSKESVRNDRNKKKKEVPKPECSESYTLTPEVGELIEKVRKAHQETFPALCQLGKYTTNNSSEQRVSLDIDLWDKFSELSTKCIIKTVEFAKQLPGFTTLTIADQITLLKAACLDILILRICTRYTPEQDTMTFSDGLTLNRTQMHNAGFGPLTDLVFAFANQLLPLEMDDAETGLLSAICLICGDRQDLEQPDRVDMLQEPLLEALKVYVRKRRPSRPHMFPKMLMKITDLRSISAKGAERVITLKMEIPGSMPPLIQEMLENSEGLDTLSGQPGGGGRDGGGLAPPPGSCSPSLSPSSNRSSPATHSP
CCAAT/enhancer-binding protein beta (Homo sapiens), sequence (P17676 whole entry, looked up): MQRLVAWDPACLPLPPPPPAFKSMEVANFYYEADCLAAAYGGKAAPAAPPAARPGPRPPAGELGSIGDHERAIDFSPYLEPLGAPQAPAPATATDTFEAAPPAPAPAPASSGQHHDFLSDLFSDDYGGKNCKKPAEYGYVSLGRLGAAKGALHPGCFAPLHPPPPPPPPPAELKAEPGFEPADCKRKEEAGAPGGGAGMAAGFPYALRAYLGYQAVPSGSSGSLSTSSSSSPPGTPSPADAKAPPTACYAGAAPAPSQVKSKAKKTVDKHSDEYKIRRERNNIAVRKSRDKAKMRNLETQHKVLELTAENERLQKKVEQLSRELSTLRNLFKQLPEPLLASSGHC

For the compound `C[C@](N)(Cc1ccc(O)c(O)c1)C(=O)O`, the compound was called inactive in experiment [1], in [2], in experiment [3], in experiment [4], in experiment [5] and in experiment [6]. Also, the outcome in experiment [7], in experiment [8], in [9] and in experiment [10] was inactive.
Regarding `Cc1c(-c2cccnc2)c2ccccc2n1CCCCC(=O)O`, the compound was classed as inactive in experiment [1], in experiment [2], in experiment [3], in experiment [4], in experiment [5] and in experiment [6]. The compound was classed as inactive in [7], in experiment [8], in experiment [9] and in experiment [10].
As a reminder, the AC50 is the midpoint of the concentration-response curve, whichever way the signal moves. For the compound `O=c1n(CC2CO2)c(=O)n(CC2CO2)c(=O)n1CC1CO1` (stereo not given), the AC50 in experiment [1] was 44.5 µM (active); in experiment [2], 75.7 µM (active); in experiment [6] it was 4.4 µM (active). Moreover, the compound was called inactive in experiment [3], in experiment [4], in experiment [5], in experiment [7], in experiment [8] and in [9]. Also, the result in experiment [10] was inactive.
Consider `CC(C)c1cccc(C(C)C)c1N1C(=O)c2ccc(O)cc2C1=O`, for which the AC50 was 56 µM (active) in experiment [1], 12.1 µM (active) in experiment [4], 24.1 µM (active) in [6] and 5.9 µM (active) in experiment [9]. The outcome in experiment [2], in [3], in experiment [5], in experiment [7], in experiment [8] and in experiment [10] was inactive.
For `O=C1CCCCCN1`, the compound was called inactive in experiment [1], in [2], in [3], in [4], in experiment [5] and in experiment [6]. The outcome in [7], in [8], in experiment [9] and in [10] was inactive.
Regarding `CC(C)CCCCCCOC(=O)c1ccc(C(=O)OCCCCCCC(C)C)c(C(=O)OCCCCCCC(C)C)c1`, the result in experiment [1], in [2], in [3], in experiment [4], in [5] and in experiment [6] was inactive. Besides, the call in experiment [7], in experiment [8], in [9] and in [10] was inactive.
As for `CC(=O)OCCC(C)C`, the compound was classed as inactive in experiment [1], in experiment [2], in [3], in experiment [4], in experiment [5] and in experiment [6]. The call in experiment [7], in experiment [8], in experiment [9] and in [10] was inactive.
For `CC(C)CC(C)(O)C#CC(C)(O)CC(C)C` (stereo not given), the compound was called inactive in [1], in experiment [2], in [3], in experiment [4], in experiment [5] and in experiment [6]. For the same compound, the outcome in experiment [7], in experiment [8], in [9] and in [10] was inactive.
Turning to `O=C(O)c1cc(N=Nc2ccc(S(=O)(=O)Nc3ccccn3)cc2)ccc1O`, the outcome in [1], in experiment [2], in experiment [3], in experiment [4], in experiment [5] and in [6] was inactive. Besides, the result in experiment [7], in experiment [8], in experiment [9] and in [10] was inactive.
Turning to `On1ccccc1=S`, the call in experiment [1], in experiment [2], in experiment [3], in experiment [4], in experiment [5] and in [6] was inactive. Further, the outcome in experiment [7], in experiment [8], in experiment [9] and in [10] was inactive.
For `O=C(OC[C@H]1O[C@@H](OC(=O)c2cc(O)c(O)c(OC(=O)c3cc(O)c(O)c(O)c3)c2)[C@H](OC(=O)c2cc(O)c(O)c(OC(=O)c3cc(O)c(O)c(O)c3)c2)[C@@H](OC(=O)c2cc(O)c(O)c(OC(=O)c3cc(O)c(O)c(O)c3)c2)[C@@H]1OC(=O)c1cc(O)c(O)c(OC(=O)c2cc(O)c(O)c(O)c2)c1)c1cc(O)c(O)c(OC(=O)c2cc(O)c(O)c(O)c2)c1`, the compound was classed as inactive in experiment [1], in experiment [2], in [3], in experiment [4], in experiment [5] and in experiment [6]. Besides, the compound was called inactive in experiment [7], in experiment [8], in experiment [9] and in experiment [10].
In the case of `O=C(O)c1cccc(N(Cc2cccnc2)c2ccc(OC(F)F)c(OC(F)F)c2)c1`, the compound was classed as inactive in [1], in [2], in [3], in [4], in [5] and in experiment [6]. Besides, the call in experiment [7], in experiment [8], in experiment [9] and in experiment [10] was inactive.
`CC(O)CN(CCN(CC(C)O)CC(C)O)CC(C)O` (stereo not given): the outcome in experiment [1], in [2], in [3], in experiment [4], in experiment [5] and in experiment [6] was inactive. The outcome in experiment [7], in experiment [8], in experiment [9] and in experiment [10] was inactive.
On to `CC1=CC(=O)CC(C)(C)C1`, for which the outcome in experiment [1], in experiment [2], in [3], in [4], in experiment [5] and in experiment [6] was inactive. In addition, the outcome in [7], in experiment [8], in [9] and in experiment [10] was inactive.
On to `CCCCCCCCCCCCCCCO`, for which the outcome in experiment [1], in [2], in experiment [5], in experiment [6], in experiment [7] and in experiment [8] was inactive. Further, the call in experiment [9] and in [10] was inactive. Besides, the AC50 in [3] is 56.6 µM (active); in experiment [4] it was 57.7 µM (active).
`COC(=O)c1ccccc1O`: the compound was classed as inactive in experiment [1], in experiment [2], in [3], in [5], in [6] and in experiment [7]. The compound was called inactive in [8], in [9] and in experiment [10]. For the same compound, the concentration at half-maximal activity (AC50) in experiment [4] is 26.1 µM (active).
`CC/C(=C\C(=N/O)C(N)=O)C(C)[N+](=O)[O-]` (stereo not given): the outcome in experiment [1], in experiment [2], in experiment [3], in experiment [4], in experiment [5] and in [6] was inactive. Besides, the outcome in experiment [7], in experiment [8], in [9] and in experiment [10] was inactive.
With `O=P(OC(CCl)CCl)(OC(CCl)CCl)OC(CCl)CCl`, the AC50 in experiment [1] is 72.3 µM (active); in experiment [3], 100 µM (active); in experiment [8], 70.4 µM (active). Also, the outcome in [2], in experiment [4], in experiment [5], in experiment [6], in experiment [7] and in experiment [9] was inactive. The result in [10] was inactive.
As to `Nc1cccc(N)c1`, the compound was called inactive in experiment [1], in experiment [2], in experiment [3], in [4], in experiment [5] and in experiment [6]. Moreover, the call in experiment [7], in [8], in experiment [9] and in experiment [10] was inactive.
With `Cc1ccc(C)c(O)c1`, the compound was classed as inactive in experiment [1], in experiment [2], in experiment [3], in experiment [4], in [5] and in experiment [6]. Also, the compound was called inactive in experiment [7], in experiment [8], in [9] and in [10].
Take `Fc1ccccc1[C@@H](F)COC1CCC(Nc2ncnc3[nH]ncc23)CC1` (stereo not given in full): the AC50 in [1] was 25.5 µM (active); in experiment [3] it was 24.4 µM (active); in experiment [8], 24.6 µM (active); in experiment [10], 25.6 µM (active). Besides, the result in experiment [2], in experiment [4], in experiment [5], in experiment [6], in experiment [7] and in experiment [9] was inactive.

The values above are taken from PubChem BioAssay (EPA / NIEHS).
